The source of these data is the supplement of paper PMC6555819.

The assay has as its system LXRa homodimer (NR concentration 270 nM). Nature of the assay: PBM binding z-score (relative to random genomic background probes); higher = stronger binding; sequences stand for … in GC…GCGATTGACAGCGTAGAATGAAGG
In outline: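 Binding z-scores were set against random background probes. The data came from custom Agilent 4×180K protein-binding microarrays carrying double-stranded probes with 34-nt variable regions, incubated 1 h with ligand-free nuclear receptor dimers. Partner-specific antibodies detected binding, and scanned fluorescence was regression-normalized.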
On to ACAGACAGGTGATGAAGGTAACTCCGGCTATCAT, for which the PBM binding z-score was -0.0879.

The sequence GCGACTGGGGCAAAGCAGGTGACCATAAGGTTGG gave a PBM binding z-score of -0.835. GCTATTAGTTGAAAGGGCAAACGAATGATTCTCG gave a PBM binding z-score of 0.494. On to AGAATGAGGTTATTAAGATCAGGCAATTGCGGTC, for which the PBM binding z-score worked out at 0.308. Consider ATCTCTAGGTAAAAGTTCCGTGAATCCCGAGGAT, for which the PBM binding z-score was -0.0221. For GCTTGCAGATCAAGGTTAAGAAAGACTAAGCTAA, the PBM binding z-score was -0.386. The sequence ACTAGCAGGCCAAGGGTCACTCCAGATTAGTCCG came in with a PBM binding z-score of 0.477.

In the case of ATCGGAAGGTCGAAGGTGAGTATACCCACCCGAA, the PBM binding z-score is -0.0479. Consider CCGACTGGGGCAAAGGTTACCATCCTCAGTACGA, for which the PBM binding z-score was -0.21. CCTACTGGGCAAAGGTCATTGATCAGTCAAAGCA: the PBM binding z-score was determined as 3.49. The result for ATCTCTAGGTAAAGATAGTACAGTGAATGCAAAT reads 0.357. In turn, CATACAGGGTCAGCTAGGCCAGAGCAGGGACGGC yielded a PBM binding z-score of -0.271. ATCTATAGGTAAAAGTTCAGTGAATCCCGAGGAT returned a PBM binding z-score of 1.09. Sequence ATCGAAAGGTCGAGGTGAGTCTAGAGAAAGGGAA yielded a PBM binding z-score of 0.045. Sequence TCTCGTAGATCAATAGAGGTTAAGAAAGTGCGCT showed a PBM binding z-score of 0.504. Sequence GCGACTGGGGCAAAGCAGGTTTCCATAAGGTTGG gave a PBM binding z-score of -0.852. Sequence ACATGTAGGTTATCGGGTCATTCAGTTTGCGCAT gave a PBM binding z-score of 1.98. The sequence CCGAGTAGGTTACGGGGCATTCAGGCAACGGTGA gave a PBM binding z-score of -0.693. GTGCCAAGGTGAATAGGTCGTTGATGAGTAGGCG: the PBM binding z-score was -0.344. The sequence GATACAGGGCCAAGGCCAGAGTACGCGTATTGAT had a PBM binding z-score of -0.782. CCTACTGGGCCATCAGGGCATTGATATCAACGTT registered a PBM binding z-score of -0.715. ATCTCTAGGTAACCAAGTTAAGTGAATGCCGAAC came in with a PBM binding z-score of 0.398. The result for ACTAGCAGGCCATGGGTCACTCAAGATTAGTCCG reads -0.304; that for CGTCAAAGTTCAAGGTAACGAAACAGAAAGCAGC, 2.25; that for TTACCAAGGTGAAGGTTGTTGATCCCTCTGTAGA, -0.298. As to TCTAGTTGGTCACGGAGGTCTCACACGACGGGTA, the PBM binding z-score turned out to be 0.0269.

Turning to CGTCCAAGGTCAGCAGGTCAGTGAAAGCGACGTG, the PBM binding z-score was found to be 0.313. The sequence CCTGCTATGTCAATGGTCAGCTAAAGCAGCTCGC gave a PBM binding z-score of -0.882. Turning to CCGACTGGGGCAAAGGTTACCATTCTCAGTACGA, the PBM binding z-score is -0.141. CGTCCAAGGTCAGCGAGGTCAGTGAATGCCGAGT: the PBM binding z-score is 1.83. The sequence AGTCAAAGTTCACTAGCTAACGTAAGATTCAGCT returned a PBM binding z-score of 2.93. The sequence TCAATTAGTTGAAGGGCAACCGACGAGTCCGTTT registered a PBM binding z-score of 0.203.

TCTCGGAGGACACGAAAGGTTAGAGCTCGACATC returned a PBM binding z-score of -0.0791. In the case of TGAATGAGGTTATAAGATCAGGGAGCGTTGCAAA, the PBM binding z-score is -0.626. TCTGCTAGGTCAACGAAGGTCAGCTAATCTGCTA came in with a PBM binding z-score of 2.58. In turn, TCTTGTAGATCAACAGGAGGCTAAGAAAGATCGA gave a PBM binding z-score of -0.481. As to CTCGAAAGGTCGGGTGAGGTGAGTATACGGATAA, the PBM binding z-score worked out at 0.0705. The result for TAGCATAGGTCATTCAGGGGCCAGTATAGAAAGC reads 1.82; that for ATGCCAAGGTGATCGTGAGGTCGTTGATACTAAC, 0.206; that for GAATATAGGTAATACAAGGTGAAAGTCCGATTGT, 0.76.
